From PubChem BioAssay AID463173 (ICCB-Longwood Screening Facility, Harvard Medical School, 2010)
The whole screen tested about 52,000 compounds, of which about 4,300 (8.3%) were called active. The sample holds actives, similar compounds and a random draw of the others, so the mix is not that of the screen. No stated cut-off is given here; in the data, active means survival mostly below about 52% (no sharp cut-off); inactive means mostly above about 56%.

System: DeltatarO mutant
Assay: growth inhibition of S. aureus wild type versus tarO mutant, primary screen, teichoic acid synthesis inhibitors, RN4220, OD600 (AID 463173)
Conditions: OD600, 18 h, stronger effect = lower value, screened at 18.75 µg/mL (by protocol)

Compound	survival
O=C(Nc1nnc(S(=O)(=O)N2CCCC2)s1)c1ccccc1Br	36% (active)
CC(C)CCNC(=O)c1ccc(Cn2c(=O)c3cccn3c3cccnc32)cc1	64% (inactive)
Cc1ccc(-n2nc3cc(C)c(NC(=O)Cc4ccc(Cl)cc4)cc3n2)cc1	64% (inactive)
Cc1cc(C)n(C(C)CC(=O)NCc2ccc(Cl)cc2)n1 (stereo unspecified)	69% (inactive)
Cc1ccc(-n2nc3c(=O)n(CCCC(=O)NCc4ccccc4C)nc(C)c3c2C)cc1	120% (inactive)
COc1ccc(CCNc2oc(COc3ccc(Cl)cc3)nc2C#N)cc1OC	74% (inactive)
COC(=O)c1ccc(NC(=O)N2CCN(c3nnc(C)c4c(C)n(-c5ccccc5)nc34)CC2)cc1	65% (inactive)
CCOc1ccc(NC(=O)CCS(=O)(=O)c2cccc3nonc23)cc1	78% (inactive)
CCC(=O)N(Cc1cc(=O)[nH]c2ccccc12)C1CCCCC1	69% (inactive)
COc1cccc(C(=O)NC(c2ccc(Cl)cc2)c2cc(Cl)c3cccnc3c2O)c1 (stereo unspecified)	89% (inactive)
COC(=O)c1scc(-c2ccc(C)cc2)c1S(=O)(=O)Nc1cc(C)ccc1OC	75% (inactive)
CC1(C)CC(=O)C(C=NCCCN2CCCC2=O)=C(O)C1	94% (inactive)
Cc1cc(=O)n2nc(N3CCC(C(=O)Nc4ccc(Br)cc4F)CC3)sc2n1	94% (inactive)
COC(=O)CN1C(=O)CSc2ccc(S(=O)(=O)Nc3cccc(Br)c3)cc21	37% (active)
Cc1ccc(CNC(=O)c2sc3ncnc(N(C)C4CCCCC4)c3c2C)cc1	91% (inactive)
CCc1ccccc1NC(=O)CSc1nc2ccccc2nc1Cc1cccc(OC)c1	86% (inactive)
CCOc1cc2sc(N3CCC(C(=O)Nc4ccc(C)cc4C)CC3)nc2cc1Br	71% (inactive)
CCC(C)NC(=O)CCC(=O)N1Cc2ccccc2Oc2ncccc21 (stereo unspecified)	117% (inactive)
CCCCC1CCC(C(=O)N2CC(=O)Nc3ccc(Cl)cc3C2c2ccc(F)cc2)CC1 (stereo unspecified)	40% (active)

Compound	survival
CN(C(=O)c1nn(C)c2c1CS(=O)(=O)c1ccccc1-2)c1cccc(Cl)c1	64% (inactive)
O=C(CCn1cnc2ccccc2c1=O)NCc1ccccc1	109% (inactive)
O=S(=O)(c1ccc(-c2csc(=Nc3ccc(OC(F)(F)Cl)cc3)n2CCCO)cc1)N1CCCC1	159% (inactive)
O=C(NCc1ccccc1Cl)c1ccc2c(c1)NC(=O)C(CS(=O)(=O)Cc1ccc(F)cc1Cl)N2 (stereo unspecified)	81% (inactive)
COc1cc(-c2noc(-c3ccc(NC4CCCCC4)c([N+](=O)[O-])c3)n2)cc(OC)c1OC	76% (inactive)
CCCOc1ccc(C(=O)N(Cc2ccc(N(C)C)cc2)CC2CCCO2)cc1 (stereo unspecified)	64% (inactive)
Cc1cccc(-c2noc(CN(C3CCCCC3)S(=O)(=O)c3ccc(F)cc3)n2)c1	71% (inactive)
CCN(c1ccccc1)c1ncnc2c1cnn2-c1ccc(OC)cc1	52% (active)
CCCCOc1ccc(C2(C(=O)O)CCCC2)cc1	103% (inactive)
O=S(=O)(NCCc1nnc2ccc(SCc3ccccc3Cl)nn12)c1ccccc1	68% (active)
COc1ccc(N(CC(=O)Nc2ccc(Cl)cc2C)S(=O)(=O)c2ccccc2)c(OC)c1	113% (inactive)
CC(C)C1C(=O)Nc2ccc(S(=O)(=O)NCCc3ccc(Cl)cc3)cc21 (stereo unspecified)	77% (inactive)
CCOC(=O)Cn1c(=O)n(CC2CCCO2)c2nc(-c3ccc(C)cc3)nc(C(N)=O)c21 (stereo unspecified)	67% (inactive)
CCN(C(=O)CSc1nc(-c2ccccc2)no1)c1cccc(C)c1	-3% (active)
COc1cccc(NC(=O)c2cc3c(-c4ccc(Cl)cc4)nn(C)c3s2)c1	84% (inactive)
Cc1ccc(NC(=O)Cc2coc3ccc(C(C)C)cc23)cc1Cl	37% (active)
CCOC(=O)c1c(C)[nH]c(C)c1S(=O)(=O)N(C)CC(=O)Nc1ccc(C)cc1C	95% (inactive)
Cc1ccc(-n2c(C)cc(/C=C3\SC(=O)NC3=O)c2C)cc1	95% (inactive)
O=C(CN1CCC(N2CCCCC2)CC1)Nc1ccc2c(c1)OCCO2	96% (inactive)

Compound	survival
Cc1nn(S(=O)(=O)c2ccc(F)cc2)c(C)c1S(=O)(=O)N1CCC(C)CC1	-1% (active)
Cc1ccc2nc(-c3ccncc3)c(Nc3ccc(C(C)C)cc3)n2c1	75% (inactive)
CCOc1ccc2nc(N3CCC(C(=O)Nc4ccccc4CC)CC3)sc2c1	70% (inactive)
CSc1nc2sc3c(c2c(=O)n1-c1ccccc1)CCC(C(C)(C)C)C3 (stereo unspecified)	18% (active)
COc1cc(C(Nc2ccc(S(=O)(=O)N3CCCC3)cc2)C(=O)NC(C)(C)C)cc(OC)c1OC (stereo unspecified)	77% (inactive)
O=C(CCCn1c2ccccc2c(=O)c2ccccc21)Nc1ccc(F)cc1Cl	51% (inactive)
CC(C)Oc1ccc(C(=O)NCc2cccnc2)cc1	70% (inactive)
O=C(c1ccc2c(c1)N(Cc1ccccc1F)C(=O)c1ccccc1S2(=O)=O)N1CCCCCC1	73% (inactive)
Cc1ccc(N2CCN(C(=O)C3CCN(c4ncnc5c4nc4n5CCCCC4)CC3)CC2)c(C)c1	79% (inactive)
CCCCN(CC)CCNC(=O)C1CCCN(S(=O)(=O)c2cccc3nsnc23)C1 (stereo unspecified)	117% (inactive)
Cc1cc(NC(=O)Cc2ccccc2)cc(-c2nc3ccccc3o2)c1O	79% (inactive)
CCCCCCn1c(CNC(=O)c2ccccc2)nc2ccccc21	66% (inactive)
CCCOc1cccc(C(=O)NCc2cccnc2)c1	81% (inactive)
COc1cc(Cl)c(C)cc1Nc1nc2ccccc2nc1NS(=O)(=O)c1ccccc1	116% (inactive)
N#Cc1c(-n2ncnc2-c2cccc(Cl)c2)sc2c1CCCCC2	61% (inactive)
CN1CC(C(=O)O)CC1=O (stereo unspecified)	83% (inactive)
CC1(c2ccc(Cl)cc2)CC(C)(C)N(C(=O)c2cccc(F)c2)c2ccccc21 (stereo unspecified)	11% (active)
O=C(Nc1c(C(=O)N2CCN(c3ccccc3)CC2)oc2ccccc12)c1ccco1	37% (active)
